This is a sample that favours compounds with a hit; in the whole collection about 4.6% have one here.
TIM10 inh = growth inhibitors of TIM10 yeast strain; hit rate 1.4% among 330,000; inhibition, % at 10 µM; S. cerevisiae TIM10 strain growth, BacTiter-Glo luminescence, 24 h;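 active = inhibition of 40% or more at the single tested concentration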;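 note: wild-type TIM10 isogenic control strain grown at permissive 25 °C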
tim10-1 inh = growth inhibitors of tim10-1 mutant yeast | inhibition, % at 20 µM | AID 463190 | S. cerevisiae tim10-1 ts strain growth, BacTiter-Glo, 24 h | hit rate 2.2% among 330,000;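 active = inhibition of at least 40%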;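 note: mutant grown at 25 °C; 0% = DMSO wells with yeast and 100% = wells holding no yeast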
SKKanGAS inh = SKKanGAS growth inhibition; S. pyogenes SKKanGAS, kanamycin growth, BacTiter-Glo, 6 h; inhibition, % at 7.5 µM; hit rate 1.3% among 300,000; AID 1662;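 active = mean replicate score, as percent of positive control median, at least 50; inconclusive = mean below 50 but one replicate at or above 50; inactive = mean and every replicate below 50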;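 note: strain carries kanamycin resistance gene driven by streptokinase promoter and grows in 40 µg/ml kanamycin; loss of luminescence reflects streptokinase promoter inhibition or plain growth inhibition; 0% = median of DMSO wells and 100% = positive control at its reference dose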
PfHsp90 yeast 2 = growth inhibition of yeast expressing Plasmodium Hsp90; S. cerevisiae expressing PfHsp90, BacTiter-Glo ATP, 48 h; yeast lacking PDR1 and PDR3 efflux regulators; inhibition, % at 9.4 µM; hit rate 0.32% among 310,000;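 active = every replicate shows inhibition above about 80%, whatever the replicate mean, limit read from the data; inconclusive = mean inhibition reaches the set limit but some replicate falls short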;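 note: 0% = DMSO neutral controls and 100% = 20 µM radicicol positive controls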
tim23-1 inh = inhibits growth of tim23-1 mutant yeast. S. cerevisiae tim23-1 growth, BacTiter-Glo luminescence, 24 h. AID 463212. hit rate 1.3% among 330,000. inhibition, % at 20 µM;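 active = growth inhibition of the mutant yeast at or above 50%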;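 note: temperature-sensitive mutant grown at 25 °C; plate controls were DMSO-treated mutant yeast for no effect and medium wells lacking yeast for full effect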
NALP3 yeast inh = NALP3 inhibition in yeast | Yeast reconstituted NLRP3/ASC/caspase-1, beta-gal luminescence, 24 h | inhibition, % at 10 µM | hit rate 0.39% among 330,000 | AID 2825;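 active = inhibition of 50% or more; inactive = inhibition below 50%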;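 note: plate controls were induced DMSO wells for no effect and uninduced yeast grown without galactose for full effect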
tim10-1 conf = tim10-1 yeast growth inhibition, confirmed; shares compounds with tim10-1 inh; S. cerevisiae tim10-1 ts strain growth, BacTiter-Glo, 24 h; inhibition, % at 20 µM; hit rate 56% among 7,400;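 active = inhibition of yeast growth at or above a set limit in either of two repeat tests at 20 µM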;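 note: tim10-1 mutant grown at permissive 25 °C to find synthetic lethal compounds; 0% = DMSO yeast wells and 100% = medium wells without yeast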
TIM10 conf = confirmation of TIM10 yeast growth inhibitors; shares compounds with TIM10 inh; S. cerevisiae tim10 strain growth, BacTiter-Glo luminescence, 24 h; inhibition, % at 10 µM; hit rate 63% among 4,600; AID 463215;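 active = inhibition of yeast growth at or above a set limit in either of two replicates at 10 µM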;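 note: this counterscreen used the strain with wild-type TIM10; 0% = yeast with DMSO and 100% = medium wells lacking yeast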
tim23-1 confirm = tim23-1 yeast growth inhibition, confirmed; shares compounds with tim23-1 inh; S. cerevisiae tim23-1 growth, BacTiter-Glo luminescence, 24 h; inhibition, % at 20 µM; hit rate 83% among 4,400;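 active = inhibition above about 39% in either of two replicate wells at 20 µM, limit read from the data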;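 note: temperature-sensitive tim23-1 mutant grown at 25 °C; 0% = DMSO wells with yeast and 100% = medium wells without yeast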
Active calls of the source: *; ? = inconclusive; · = no result shown.

SMILES | TIM10 inh | tim10-1 inh | SKKanGAS inh | PfHsp90 yeast 2 | tim23-1 inh | NALP3 yeast inh | tim10-1 conf | tim23-1 confirm | others
CCOC(=O)/C(C#N)=C1\C(=O)N(Cc2ccccc2)c2ccccc21 | 31 | 43* | -2 | 7 | 53* | 13 | 30 | 53*
Oc1ccc(/C=N/Nc2ccc(C(F)(F)F)cn2)c(O)c1 | 65* | 65* | 8 | 4 | 78* | 30 | 44* | 78* | TIM10 conf=72*
C/C(=N/NC(=O)c1cccs1)c1ccc(N2CCOCC2)cc1 | 8 | 14 | 0 | -2 | 2 | -4 | · | ·
Cc1cc(C)nc(NC(=S)NC(=O)c2ccccc2)n1 | -10 | -10 | 3 | 6 | 8 | 22 | · | ·
COc1ccc(/C=C/C(=O)c2ccc([N+](=O)[O-])o2)cc1 | 70* | 45* | 30 | 15 | 79* | 5 | 16 | -4 | TIM10 conf=79*
Cc1oc2c(c1C(=O)NCc1cccnc1)C(=O)c1ccccc1C2=O | 94* | 83* | 86* | · | 83* | 40 | 82* | 72* | TIM10 conf=95*
CCOCC(=O)Nc1nc2ccc(OCC)cc2s1 | 4 | 26 | -7 | 29 | 34 | -11 | · | ·
CC(C)(C)c1cc(NC(=O)c2cccc(S(=O)(=O)N3CCOCC3)c2)no1 | 7 | 8 | -1 | -4 | 19 | 6 | · | ·
COc1ccc(C(=O)Nc2nc3ccccc3[nH]2)cc1OC | -3 | 15 | -6 | -7 | 1 | 9 | · | ·
COc1ccc(Oc2c(-c3ccc(O)cc3O)n[nH]c2C)cc1 | 6 | 20 | -9 | 9 | 3 | 10 | · | ·
COC(=O)C1=C(N)OC2=C(C(=O)CC(C)(C)C2)C1c1cc2c(cc1Cl)OCO2 (stereo not given) | 17 | 20 | -2 | -6 | 33 | 5 | · | ·
O=C(CCS(=O)(=O)c1ccc(Br)cc1)NCc1ccc(F)cc1 | -7 | 3 | -2 | -5 | 13 | 17 | · | ·
Cn1nc(C(F)(F)F)c(C(=O)Nc2ccc(F)cc2F)c1Sc1cccc(C(F)(F)F)c1 | 23 | 39 | 27 | -1 | 21 | 16 | · | ·
Cc1ccc2cc(CCNC(=O)c3cccc([N+](=O)[O-])c3)c(=O)[nH]c2c1C | 18 | -14 | -4 | 20 | 4 | 4 | · | ·
NNC(=O)c1cc2c(s1)-c1cc(Cl)ccc1SC2 | 27 | 57* | 10 | -1 | 55* | 9 | 44* | 49*
COc1cccc(CN2CC(C(=O)NCc3ccc(Cl)s3)CCC2=O)c1 (stereo not given) | -9 | 2 | -5 | 20 | -2 | 2 | · | ·
CS/C(=C/[N+](=O)[O-])Nc1cccc2c1C(C)CC2(C)C (stereo not given) | 34 | 32 | 19 | 1 | 37 | 24 | · | ·
CC(C)(C)c1cc(S(=O)(=O)CCc2ccccn2)cc(C(C)(C)C)c1F | 53* | 48* | -1 | -8 | 60* | 1 | 45* | 58* | TIM10 conf=52*
Cn1c(N)c(C(=O)COc2ccc(C#N)cc2)c(=O)n(C)c1=O | -4 | -4 | 4 | · | 11 | 0 | · | ·
COc1cccc2nc3cc(C)c(C)cc3nc12 | 43* | 64* | 54* | 66 | 50* | 21 | 53* | 54* | TIM10 conf=33*
O=C(NC12CC3CC(CC(C3)C1)C2)C12CC3CC(C1)CC(n1cnc(Cl)n1)(C3)C2 | 46* | 65* | -3 | 16 | 60* | 5 | 53* | 50* | TIM10 conf=46*
CCn1c(/C=C2\C(=O)N(C)c3ccccc32)nc2ccccc2c1=O | 43* | 45* | 13 | -17 | 52* | 14 | 39* | 52* | TIM10 conf=25
O=C(Oc1ccccc1/C=C\C(=O)c1cc2ccccc2o1)c1ccccc1 | 50* | 47* | -21 | 14 | 50* | 27 | 41* | 49* | TIM10 conf=31*
CCC(CC)NC(=O)CN1CCN(S(=O)(=O)c2ccc(Br)s2)CC1 | 11 | 13 | · | · | 13 | 11 | · | ·
COc1ccc(/C=C/c2c(-c3ccc(OC)cc3)oc(=O)c3cc(OC)c(OC)cc23)cc1 | 4 | 10 | · | 2 | 16 | 3 | · | ·
